{
  "source": "PubChem BioAssay AID588342",
  "about": "(National Center for Advancing Translational Sciences (NCATS), 2011)",
  "note": "In all, about 360,000 compounds went through this assay and about 25,000 (6.9%) were called active. Inconclusive results (about 9%) are left out. Calls follow the shape of the dose curve; as a rule, active = well fitted inhibition curve with a large enough effect; inconclusive = small, poorly fitted or top-dose-only effect; inactive = flat fitted curve, though single readings scatter. The list comes from a sample in which actives are over-represented; it also holds similar structures and randomly drawn compounds. Potency is read from the fitted curve at half-maximal effect.",
  "data": [
    {"molecular_target": "Luciferin 4-monooxygenase (Photinus pyralis) (UniProt P08659)", "sequence (P08659 whole entry, looked up)": "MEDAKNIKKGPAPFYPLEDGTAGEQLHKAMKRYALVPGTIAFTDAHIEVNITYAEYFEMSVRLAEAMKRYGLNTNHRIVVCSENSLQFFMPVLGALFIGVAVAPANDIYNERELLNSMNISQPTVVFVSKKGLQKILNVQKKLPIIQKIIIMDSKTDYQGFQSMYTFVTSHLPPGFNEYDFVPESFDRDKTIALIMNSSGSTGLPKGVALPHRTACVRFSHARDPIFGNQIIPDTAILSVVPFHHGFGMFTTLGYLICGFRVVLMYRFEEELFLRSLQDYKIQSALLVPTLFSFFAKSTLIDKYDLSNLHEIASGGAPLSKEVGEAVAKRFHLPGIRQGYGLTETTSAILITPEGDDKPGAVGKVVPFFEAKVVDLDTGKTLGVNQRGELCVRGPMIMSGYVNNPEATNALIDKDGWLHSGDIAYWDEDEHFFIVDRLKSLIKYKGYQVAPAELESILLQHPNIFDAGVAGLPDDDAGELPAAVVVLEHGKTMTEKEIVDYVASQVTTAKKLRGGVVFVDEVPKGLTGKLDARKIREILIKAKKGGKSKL", "test": "qHTS profiling assay for firefly luciferase inhibitor/activator using purifed enzyme and Km concentrations of substrates (counterscreen for miR-21 project); also: nearly all actives have a fitted effect of over 55% in size;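 as to activity change, negative = inhibition: plate controls were vehicle for no effect and reference inhibitor for full effect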", "details": "purified FLuc, luminescence inhibition; series mostly up to 57.5 µM; activity change, negative = inhibition: at the top concentration", "outline": "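Purified P. pyralis luciferase (10nM final) with 10uM D-luciferin and 10uM ATP (Km levels) in 50mM Tris acetate pH 7.5, 10mM Mg acetate, 0.01% Tween-20, 0.05% BSA; qHTS 6-point titration, ~60 µM downward; luminescence read.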", "values": [
      {"smiles": "COc1cc(Cl)c(C)cc1Nc1nnc(-n2nc(C)cc2C)c2ccccc12", "activity change, negative = inhibition": "0.688% (inactive)"},
      {"smiles": "CSc1nc(-c2ccc(F)cc2)nc2c1Cc1c(CO)cnc(C)c1O2", "activity change, negative = inhibition": "-7.58% (inactive)"},
      {"smiles": "COc1ccc(S(=O)(=O)Nc2ccccc2C(=O)N2CCCC2)cc1C", "activity change, negative = inhibition": "-1.28% (inactive)"},
      {"smiles": "O=C(/C=C/NCc1ccc(F)cc1)c1ccccc1", "Potency": "16.9 µM (active)"},
      {"smiles": "CC1CN(C(=O)N2CCC(C(=O)NCc3cccs3)CC2)c2ccccc2O1", "note": "(stereo unspecified)", "Potency": "1.9 µM (active)"},
      {"smiles": "CC(C)c1ccc(-c2noc(C3CCCN(S(C)(=O)=O)C3)n2)cc1", "note": "(stereo unspecified)", "Potency": "19 µM (active)"},
      {"smiles": "CN(C(=O)CSc1nnc(-c2ccc3c(c2)OCO3)o1)C1CCS(=O)(=O)C1", "note": "(stereo unspecified)", "activity change, negative = inhibition": "-0.842% (inactive)"},
      {"smiles": "O=S(=O)(c1ccc(C2CCCCC2)cc1)N1CCN(c2ccc(Cl)c(Cl)c2)CC1", "activity change, negative = inhibition": "-0.965% (inactive)"},
      {"smiles": "COc1ccc(C(=O)CCC(=O)Nc2ccc(Cl)cc2)cc1", "activity change, negative = inhibition": "2.82% (inactive)"},
      {"smiles": "O=S(=O)(c1cccc(-c2nnc3n2CCCCC3)c1)N1CCOCC1", "activity change, negative = inhibition": "-2.77% (inactive)"},
      {"smiles": "Nc1cccc(CCc2nc3ccccc3[nH]2)c1", "activity change, negative = inhibition": "-21.6% (inactive)"},
      {"smiles": "CCC(=O)Nc1ccccc1-c1nc2ccccc2n(CC(=O)Nc2ccc(C)c(C)c2)c1=O", "activity change, negative = inhibition": "-0.959% (inactive)"},
      {"smiles": "CC(C)(C)c1ccc(SCCc2ccncc2)cc1", "Potency": "26.9 µM (active)"},
      {"smiles": "Cc1cccn2c(=O)c(/C=C3\\SC(=S)N(CC(C)C)C3=O)c(NCCCOC(C)C)nc12", "activity change, negative = inhibition": "1.38% (inactive)"},
      {"smiles": "COc1cc(OC)cc(-c2c(-c3cccs3)c3cc(-c4ccc(OC)cc4F)ccc3n2C)c1", "activity change, negative = inhibition": "2.41% (inactive)"},
      {"smiles": "CNC(=O)C1CC(=O)N(c2ccc(OCC(=O)Nc3ccccc3C)cc2)C1", "note": "(stereo unspecified)", "activity change, negative = inhibition": "-3.6% (inactive)"},
      {"smiles": "Nc1nonc1C(=O)NCCc1ccccc1", "activity change, negative = inhibition": "-0.421% (inactive)"},
      {"smiles": "CCC(C(=O)Nc1cccc(-c2nc3cccnc3s2)c1C)c1ccccc1", "note": "(stereo unspecified)", "activity change, negative = inhibition": "-0.908% (inactive)"},
      {"smiles": "Cc1sc2ncnc(N3CCC(C(=O)NNC(=O)c4ccc(F)cc4)CC3)c2c1C", "activity change, negative = inhibition": "0.937% (inactive)"},
      {"smiles": "Cc1ccc(/C=N/NC(=O)CN2CCN(Cc3ccccc3)CC2)s1", "activity change, negative = inhibition": "-3.1% (inactive)"},
      {"smiles": "CN1C(=O)c2ccccc2Sc2ccc(NC(=O)Cc3ccc(Cl)cc3)cc21", "activity change, negative = inhibition": "-4.82% (inactive)"},
      {"smiles": "Cc1ccc(NC(=S)Nc2ncccc2C)c(C)c1", "Potency": "6.75 µM (active)"},
      {"smiles": "COc1ccc(-c2nn(CC(=O)NC3CCCC3)c3c2cnc2ccc(F)cc23)cc1", "activity change, negative = inhibition": "5.55% (inactive)"},
      {"smiles": "CCCNC(=O)C1CCC(Cn2c(=O)c3sccc3n(Cc3ccccc3F)c2=O)CC1", "note": "(stereo unspecified)", "activity change, negative = inhibition": "-0.991% (inactive)"},
      {"smiles": "O=S(=O)(Nc1ccc2cn[nH]c2c1)c1ccccc1", "Potency": "inactive"},
      {"smiles": "CCC1C=C(c2ccccc2)C=CN=C1N(CC)CC", "note": "(stereo unspecified)", "activity change, negative = inhibition": "0.24% (inactive)"},
      {"smiles": "CCOC(=O)c1cc2c(=O)n3ccccc3nc2n(CCCOC)c1=NC(=O)C(C)Oc1ccccc1", "note": "(stereo unspecified)", "activity change, negative = inhibition": "1.01% (inactive)"},
      {"smiles": "COc1ccc(C(=O)NC2CC(C)(C)Cc3c2cnn3-c2ccccc2)c(OC)c1", "note": "(stereo unspecified)", "activity change, negative = inhibition": "2.3% (inactive)"},
      {"smiles": "COc1cc(C2c3c(oc4ccccc4c3=O)C(=O)N2c2nc(C)c(C)s2)ccc1O", "note": "(stereo unspecified)", "activity change, negative = inhibition": "-4.51% (inactive)"},
      {"smiles": "O=[N+]([O-])c1ccc(N/N=C2/CCCCC2c2ccccn2)c([N+](=O)[O-])c1", "note": "(stereo unspecified)", "activity change, negative = inhibition": "-12.6% (inactive)"},
      {"smiles": "CCc1nnc(NC(=O)CCCSc2nc3ccccc3[nH]2)s1", "activity change, negative = inhibition": "-6.22% (inactive)"},
      {"smiles": "O=C(c1ccc2c(c1)N(Cc1ccc(Cl)cc1)C(=O)c1ccccc1S2(=O)=O)N1CCCCC1", "activity change, negative = inhibition": "7.03% (inactive)"},
      {"smiles": "COc1ccccc1C(=O)Nc1c(C(=O)N(C)Cc2ccccc2)sc2nc(C)c(Cl)c(C)c12", "activity change, negative = inhibition": "1.14% (inactive)"},
      {"smiles": "O=C(O[C@H]1[C@H](Cc2ccccc2)NS(=O)(=O)[C@H]2C[C@@H]3C=C[C@]12O3)c1ccc([N+](=O)[O-])cc1", "activity change, negative = inhibition": "4.04% (inactive)"},
      {"smiles": "COc1ccc(C(=O)Nc2ccc(C3(C#N)CCCC3)cc2)cc1OC", "Potency": "10.7 µM (active)"},
      {"smiles": "Cc1ccc(NC(=O)CN2c3ccccc3S(=O)(=O)c3ccccc32)cc1F", "activity change, negative = inhibition": "-14.8% (inactive)"},
      {"smiles": "C=CCn1c(SCC(N)=O)nnc1-c1cc2c(s1)CCC(CC)C2", "note": "(stereo unspecified)", "Potency": "7.57 µM (active)"},
      {"smiles": "O=C(NCC1CCCO1)c1ccc(S(=O)(=O)Nc2ccc(F)cc2)cc1", "note": "(stereo unspecified)", "activity change, negative = inhibition": "10.4% (inactive)"},
      {"smiles": "O=C(Nc1ccccc1Cl)O/N=C(/c1ccccc1)c1ccccn1", "activity change, negative = inhibition": "-8.09% (inactive)"},
      {"smiles": "Cc1nc2ccn(Cc3cccnc3)c(=O)c2cc1C(=O)N1CCN(c2ccccc2F)CC1", "activity change, negative = inhibition": "-2.88% (inactive)"},
      {"smiles": "Cc1cc(NC(=O)COc2ccc([N+](=O)[O-])cc2)no1", "activity change, negative = inhibition": "2.75% (inactive)"},
      {"smiles": "Cc1cccc(C)c1NC(=O)COC(=O)c1c(C)nn(-c2ccccc2)c1C", "activity change, negative = inhibition": "-19% (inactive)"},
      {"smiles": "CCN(CC(=O)Nc1ccc2c(c1)OCO2)S(=O)(=O)c1ccccc1", "activity change, negative = inhibition": "-11.9% (inactive)"},
      {"smiles": "CN(C(=O)CCn1c(=S)oc2ccccc21)C1CCCCC1", "activity change, negative = inhibition": "-8.28% (inactive)"},
      {"smiles": "COc1cccc(C(=O)Nc2cccnc2)c1OC", "activity change, negative = inhibition": "-16.4% (inactive)"},
      {"smiles": "CC(C)=C1SC(N2CCN(c3ccc(C)c(Cl)c3)CC2)=NC1=O", "activity change, negative = inhibition": "-0.828% (inactive)"},
      {"smiles": "CCCCOC(=O)c1[nH]c(C)c(C(=O)OC)c1C", "Potency": "12 µM (active)"},
      {"smiles": "O=C(CN1C(=O)CC(c2ccccc2)S(=O)(=O)c2ccccc21)NC1CCCC1", "note": "(stereo unspecified)", "activity change, negative = inhibition": "-2.16% (inactive)"},
      {"smiles": "COc1cc2ccccc2cc1C(=O)Nc1ccncc1", "Potency": "12 µM (active)"},
      {"smiles": "Cc1cccc(NC(=O)Nc2cccc(Oc3c(F)c(F)c(F)c(F)c3F)c2)c1", "activity change, negative = inhibition": "-1.28% (inactive)"},
      {"smiles": "COc1cc(OC)c(N(C)C(=O)c2cc3c(=O)oc4ccccc4c3s2)cc1Cl", "activity change, negative = inhibition": "-0.794% (inactive)"}
    ]}
  ]
}
